# According to PubChem BioAssay AID624255 (Broad Institute, 2012):
# Among all 77,000 compounds or so, about 4,600 (6%) were called active. Another 1% or so got no clear call; they are omitted. This excerpt belongs to a sample that is enriched for actives. Values without a mark were called inactive.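 Rule for the calls: active = mean inhibition above about 93%, with at least 55% of replicates each passing it (limit read from the data, passing the limit was not always enough); inconclusive = only one of those two conditions holds; inactive = neither condition holds.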
# Experiment: growth inhibition of T. cruzi in host fibroblasts – cell-based, beta-gal Tulahuen parasites, NIH3T3 host, luminescence, primary screen (AID 624255)
# Conditions: T. cruzi beta-gal in NIH3T3, GalScreen luminescence, 90 h; at 8.34 µM; active compounds read high
row,Compound,inhibition
1,C/C=C/c1ccc([C@H]2[C@@H](CO)N[C@@H]2CN(CC)C(=O)CN2CCOCC2)cc1,-25.4%
2,C[C@@H]1CN([C@@H](C)CO)C(=O)c2cc(NC(=O)Nc3cccc4ccccc34)ccc2O[C@@H]1CN(C)Cc1ccc(-c2ccccc2)cc1,84.4%
3,O=C(CN1CCOCC1)N1CCCCN2[C@H](CO)[C@H](c3ccc(Br)cc3)[C@H]2C1,36%
4,COc1cccc(NC(=O)N2CC[C@@H]3[C@@H](CO)N(C)c4ccc(-c5cccc(F)c5)cc4[C@@H]32)c1,30.5%
5,CC(C)NC(=O)N(C)C[C@H]1OCCCC[C@H](C)Oc2ccc(NS(=O)(=O)c3ccc(Cl)cc3)cc2C(=O)N([C@@H](C)CO)C[C@H]1C,-6.73%
6,CNC(=O)C[C@H]1CC[C@@H]2[C@@H](COc3ccc(NC(=O)c4ccc(F)c(F)c4)cc3C(=O)N2C)O1,-6.57%
7,COc1ccc(C#Cc2ccc([C@H]3[C@@H](CO)N4CCCCN(C(=O)Nc5ccccc5)C[C@H]34)cc2)cc1,80.4%
8,CO[C@@H]1CN(C)C(=O)c2cc(NC(=O)NC(C)C)ccc2OC[C@@H](C)N(CC2CC2)C[C@@H]1C,-28.4%
9,O=C(c1cccnc1)N1C[C@H]2[C@@H](c3ccccc31)[C@@H](CO)N2C(=O)Nc1ccccc1F,-1.74%
10,C[C@@H](NC(=O)C[C@H]1C[C@H]2c3cc(NC(=O)C4CCOCC4)ccc3O[C@H]2[C@@H](CO)O1)c1ccccc1,-16.2%
11,C[C@@H]1CCCCO[C@@H](CN(C)C(=O)Nc2ccc(F)cc2)[C@H](C)CN([C@H](C)CO)C(=O)c2cc(NC(=O)Nc3cccc4ccccc34)ccc2O1,108% (active)
12,Cc1ccc(S(=O)(=O)Nc2ccc3c(c2)C(=O)N(C)[C@@H]2CC[C@@H](CC(=O)O)O[C@H]2CO3)cc1,33.9%
13,CO[C@@H]1CC[C@H]2CCOc3c(C#N)cccc3C(=O)N(C)C[C@@H](OC)[C@H](C)C(=O)N(C)C[C@@H]1O2,20.8%
14,C[C@H]1CN([C@@H](C)CO)C(=O)c2cc(-c3ccccc3)cnc2O[C@H]1CN(C)C(=O)C1CCOCC1,60.3%
15,Cc1ccc(S(=O)(=O)N[C@@H]2CC[C@H](CCNC(=O)C3CCOCC3)O[C@@H]2CO)cc1,2.56%
16,COc1cccc(-c2cnc3c(c2)C(=O)N([C@H](C)CO)C[C@H](C)[C@H](CN(C)S(=O)(=O)c2cccc(F)c2)O3)c1,62.3%
17,C[C@H](O)C#Cc1ccc2c(c1)O[C@@H](CN(C)Cc1cccnc1)[C@H](C)CN([C@H](C)CO)S2(=O)=O,46.1%
18,CC=Cc1ccc2n(c1=O)C[C@@H]1[C@@H](CO)[C@H](C(=O)NCC3CC3)[C@H]2N1C(=O)c1ccccc1 (mixture of isomers),35.2%
19,C[C@@H]1CCCCO[C@@H](CN(C)S(C)(=O)=O)[C@H](C)CN([C@@H](C)CO)C(=O)c2cc(NS(=O)(=O)c3cccs3)ccc2O1,-8.12%
20,N#C[C@H]1[C@@H](c2ccc(C3=CCCCC3)cc2)[C@@H](CO)N1C(=O)NC1CCCCC1,101% (active)
21,COc1cccc(-c2ccc3c(c2)[C@@H]2[C@@H](CCN2S(=O)(=O)C2=NC(C)C=N2)[C@@H](CO)N3C)c1 (stereo partly specified),6.92%

row,Compound,inhibition
1,C[C@@H]1CN([C@H](C)CO)S(=O)(=O)c2ccc(C#CC3CCCC3)cc2O[C@@H]1CN(C)C(=O)Cc1ccncc1,117% (active)
2,COc1ccc(S(=O)(=O)Nc2ccc3c(c2)C(=O)N([C@H](C)CO)C[C@H](C)[C@H](CN(C)Cc2ccc(C(F)(F)F)cc2)O3)cc1,100% (active)
3,O=C(c1cccc(F)c1)N1CCCCN2[C@H](CO)[C@H](c3ccc(-c4ccncc4)cc3)[C@H]2C1,99.9% (active)
4,CC(C)CC#Cc1cnc2c(c1)C(=O)N([C@H](C)CO)C[C@H](C)[C@H](CN(C)C(=O)Nc1ccccc1F)O2,53.1%
5,O=C(Cc1ccccc1)N1CC[C@H]2[C@H](CO)Nc3ccc(-c4ccccc4F)cc3[C@H]21,111% (active)
6,CO[C@H]1CN(C)C(=O)c2ccc(NC(=O)C3CC3)cc2OC[C@H](C)N(CCc2ccccc2)C[C@H]1C,36.1%
7,C[C@@H]1CCCCO[C@@H](CN(C)C(=O)Nc2cccc3ccccc23)[C@@H](C)CN([C@H](C)CO)C(=O)c2cc(NS(C)(=O)=O)ccc2O1,-3.68%
8,CCCC#Cc1ccc([C@H]2[C@@H](CO)N3CCCCN(S(=O)(=O)Cc4ccccc4)C[C@H]23)cc1,54.7%
9,N#C[C@@H]1[C@H](c2ccc(C#Cc3cccc(F)c3)cc2)[C@@H](CO)N1C(=O)C1CCCC1,97.3% (active)
10,C[C@H]1CN([C@@H](C)CO)C(=O)c2c(c3ccccc3n2C)-c2ccccc2CO[C@H]1CN(C)S(=O)(=O)c1ccc(C#N)cc1,29.4%
11,C[C@H]1CCCCO[C@H](CN(C)CC2CCCCC2)[C@@H](C)CN([C@@H](C)CO)C(=O)c2cc(NS(=O)(=O)c3ccc(Cl)cc3)ccc2O1,88%
12,C[C@@H]1CN([C@H](C)CO)S(=O)(=O)c2ccc(-c3ccccc3)cc2O[C@H]1CN(C)C(=O)C1CCC1,55%
13,CC(C)C#Cc1ccc([C@@H]2[C@@H](CO)N3CCCCN(C(=O)c4ccc5c(c4)OCO5)C[C@H]23)cc1,67.5%
14,C[C@@H]1CCCCO[C@@H](CN(C)Cc2ccc(C(=O)O)cc2)[C@@H](C)CN([C@@H](C)CO)C(=O)c2cc(NC(=O)Nc3ccc(C(F)(F)F)cc3)ccc2O1,14.7%
15,COc1ccccc1C#Cc1ccc([C@@H]2[C@H](CO)N3CCCCN(CCC(F)(F)F)C[C@@H]23)cc1,42.4%
16,O=C(C1CC1)N1CCCCN2[C@H](CO)[C@H](c3ccc(-c4cccc(F)c4)cc3)[C@H]2C1,95.6% (active)
17,C[C@H](CO)N1C[C@H](C)[C@H](CN(C)Cc2ccc(C(F)(F)F)cc2)Oc2ccc(NS(=O)(=O)c3ccc(Cl)cc3)cc2C1=O,127% (active)
18,C[C@H](CO)N1C[C@H](C)[C@H](CN(C)Cc2ccc(Cl)c(Cl)c2)OCCCC[C@H](C)Oc2ccc(NC(=O)NC3CCCCC3)cc2C1=O,86.3%
19,COc1ccc(NC(=O)N(C)C[C@H]2OCCCC[C@H](C)Oc3ccc(NC(=O)Nc4ccc(C(F)(F)F)cc4)cc3C(=O)N([C@@H](C)CO)C[C@@H]2C)cc1,110% (active)
20,CC(C)NC(=O)N(C)C[C@@H]1Oc2ncc(-c3ccc(C(=O)N(C)C)cc3)cc2C(=O)N([C@H](C)CO)C[C@H]1C,35.4%
21,C[C@H](O)C#Cc1ccc([C@H]2[C@H]3CN(S(=O)(=O)Cc4ccccc4)CCCCN3[C@H]2CO)cc1,110% (active)

row,Compound,inhibition
1,CCNC(=O)[C@@H]1[C@@H](CO)[C@@H]2Cn3c(ccc(-c4ccncc4)c3=O)[C@@H]2N1Cc1cc(F)ccc1F,80.1%
2,C[C@H]1CN([C@@H](C)CO)S(=O)(=O)c2ccc(C#CCN(C)C)cc2O[C@H]1CN(C)C(=O)c1ccccc1F,36.4%
3,COCC#Cc1cnc2c(c1)C(=O)N([C@H](C)CO)C[C@@H](C)[C@@H](CN(C)C(=O)Nc1cccc(F)c1)O2,8.75%
4,Cc1noc(C)c1S(=O)(=O)Nc1ccc2c(c1)C(=O)N([C@H](C)CO)C[C@@H](C)[C@@H](CN(C)C(=O)C1CCCCC1)OCCCC[C@@H](C)O2,48.7%
5,CC(C)NC(=O)N1[C@H](C#N)[C@@H](c2ccc(-c3ccc(F)cc3)cc2)[C@H]1CO,34.6%
6,O=C(C[C@H]1C[C@H]2c3cc(NC(=O)C4CCOCC4)ccc3O[C@H]2[C@@H](CO)O1)NCC1CC1,-5.99%
7,C[C@H]1CN([C@@H](C)CO)C(=O)c2cc(NC(=O)C3CC3)ccc2O[C@@H]1CN(C)Cc1ccc(Oc2ccccc2)cc1,66.9%
8,COc1ccc(S(=O)(=O)Nc2ccc3c(c2)C(=O)N([C@@H](C)CO)C[C@H](C)[C@@H](CN(C)S(=O)(=O)c2ccc(F)cc2)OCCCC[C@H](C)O3)cc1,85%
9,C[C@@H]1CN([C@H](C)CO)S(=O)(=O)c2ccc(-c3cccc(F)c3)cc2O[C@H]1CN(C)S(=O)(=O)c1ccc(F)cc1,118% (active)
10,Cc1noc(C)c1S(=O)(=O)Nc1ccc2c(c1)C(=O)N([C@@H](C)CO)C[C@H](C)[C@@H](CN(C)C(=O)Nc1cccc3ccccc13)OCCCC[C@H](C)O2,104% (active)
11,N#C[C@@H]1[C@@H](c2ccccc2)[C@@H](CO)N1C(=O)c1cc(Cl)cc(Cl)c1,90.7%
12,COCC(=O)N1[C@H](CNC(=O)c2ccccn2)[C@H](c2ccccc2)[C@@H]1CO,26.4%
13,COc1ccc(CN(C)C[C@@H]2Oc3ccc(NC(=O)Nc4cccc5ccccc45)cc3C(=O)N([C@H](C)CO)C[C@H]2C)cc1,74.4%
14,COC(=O)C[C@@H]1CC[C@H]2[C@@H](COC[C@H](O)CN2C(=O)Nc2ccccc2OC)O1,-19.2%
15,CCCC#Cc1ccc([C@H]2[C@@H](CO)N3CCCCN(S(=O)(=O)CC)C[C@H]23)cc1,65.9%
16,C[C@@H]1CN([C@@H](C)CO)C(=O)c2c(c3ccccc3n2C)-c2ccccc2CO[C@@H]1CN(C)S(=O)(=O)c1ccc(F)cc1,-18%
17,CC(=O)N1[C@H](CO)[C@H]2c3ccccc3N(C(=O)c3ccc(F)cc3)C[C@H]21,14.7%
18,C[C@@H]1CCCCO[C@@H](CN(C)CC2CCCCC2)[C@H](C)CN([C@H](C)CO)C(=O)c2cc(NC(=O)C3CCCCC3)ccc2O1,51.3%
19,C[C@H](O)C#Cc1ccc2c(c1)O[C@H](CN(C)C(=O)C1CCCCC1)[C@@H](C)CN([C@H](C)CO)S2(=O)=O,60.6%
20,CN1[C@@H]2CN(C(=O)c3ccc(F)cc3)c3ccccc3[C@@H]2[C@@H]1CO,-2.39%
21,CO[C@H]1CC[C@H]2CCOc3c(C#N)cccc3C(=O)N(C)CC3(CCCCC3)CC(=O)N(C)C[C@@H]1O2,13.3%
